This note sets out measurements from ChEMBL document CHEMBL3988442, “University of Dundee, Small-Polar-MMV Screening Library” (2021).

Among all 48,000 compounds or so, about 13,000 (27%) showed an effect of 50% or more. This is one part of the list.

This experiment relates to Wolbachia pipientis. Kind of experiment: Anti-Wolbachia Cell-Based Screen. In kind it is functional. Further details: scale not given: in the data most compounds retested in dose-response had high values. To be noted: 5 µM.
On to `CN(CC(O)C1CC1)C(=O)c1ccc(-c2nc(C3CC3)no2)cc1` (stereo not given), for which the “Percent Effect” value is given as 4.636%.

Regarding `Cc1cccc(C2CCCN2Cc2nc(N)nc(N(C)C)n2)c1C` (stereo not given), the “Percent Effect” value was determined as 140.3%.

With `CN1CCS(=O)(=O)[C@@H]2CCN(C(=O)c3ccccc3)CC[C@@H]21.O=C(O)C(F)(F)F`, the “Percent Effect” value was determined as -7.841%.

As for `CC(C)CS(=O)(=O)N1CCC2(CC1)CCn1c(-c3cnn(C)c3)cnc12`, the “Percent Effect” value is 2.953%.

Regarding `COc1cc(F)ccc1N(C)Cc1ccccn1`, the “Percent Effect” value was 9.437%.

In the case of `Cl.Cn1ncc2c1CCCC2NCc1ccc(Br)s1` (stereo not given), the “Percent Effect” value was -6.912%.

Regarding `COc1ccc2c(ccn2CCC(=O)Nc2ccc(C(N)=O)cc2)c1`, the “Percent Effect” value was found to be 111.4%.

For `O=C(c1ccc(F)cc1)N1CCOC(c2nc(-c3ncccn3)no2)C1` (stereo not given), the “Percent Effect” value came out at 124.8%.

As for `Cc1cc(CNC(=O)N2CCN(Cc3ccccc3)C[C@H]2C)on1`, the “Percent Effect” value is -6.347%.

With `O=C(C1CCC1)N1CCN(Cc2ccsc2)[C@H]2CS(=O)(=O)C[C@H]21`, the “Percent Effect” value is on record as -4.22%.

For `Cc1nc(CN(C)C2CCN(CCc3ccc4c(c3)CCO4)C2)no1` (stereo not given), the “Percent Effect” value is reported as 131.2%.

Consider `O=C(CSC1CCc2ccccc2NC1=O)NCCO` (stereo not given), for which the “Percent Effect” value is listed as -0.2821%.

For `COCCN1C[C@H]2CN(Cc3cccc(OC(F)(F)F)c3)CCN2C1=O`, the “Percent Effect” value was -4.744%.

Take `Cc1ccc(CNC(=O)C2CCN(C(=O)c3ccccc3)CC2)n1C`: the “Percent Effect” value is recorded as -7.91%.

Consider `CN1CCOC(CNCc2coc(-c3ccccc3)n2)C1` (stereo not given), for which the “Percent Effect” value is reported as -3.46%.

As for `COc1ccc(CC(=O)N2CCc3nnc(N(C)C)cc3C2)cc1F`, the “Percent Effect” value was -3.012%.

For `COCCn1c2c(ccc1=O)CC(NCc1cnn(C)c1)CC2` (stereo not given), the “Percent Effect” value came out at 90.26%.

For the compound `O=C1CC(N(C(=O)c2csc(-c3ccccc3)n2)C2CC2)C(=O)N1` (stereo not given), the “Percent Effect” value is recorded as -6.994%.

For `NC(=O)c1cc2c(nc1-c1ccc3c(c1)OCCO3)CCC2`, the “Percent Effect” value was -8.871%.

Take `NS(=O)(=O)CCN1CCOC(c2ccsc2)C1` (stereo not given): the “Percent Effect” value is on record as -9.667%.

On to `CCC(c1nc(CC(C)C)nn1-c1ccccn1)n1cccn1` (stereo not given), for which the “Percent Effect” value came to -7.483%.

`N#CCCN(Cc1cccnc1)C(=O)c1ccn(-c2ccccc2)n1`: the “Percent Effect” value came to 1.241%.

`COCCN(C)C(=O)c1ccccc1-n1cccn1`: the “Percent Effect” value is 3.962%.

Take `Cc1cc(C)cc(OCCNC(=O)C(C)Sc2nncn2C)c1` (stereo not given): the “Percent Effect” value is listed as -3.054%.

Take `Cn1ncc2c(=O)[nH]c(CN3CCCc4cc(F)ccc43)nc21`: the “Percent Effect” value is on record as -1.731%.

Regarding `COc1ccc2c(c1)Cc1c-2nc(N)c(C#N)c1C1CCOC1` (stereo not given), the “Percent Effect” value is 55.98%.

For the compound `COCc1nn(CC2CC2)c2c1CN(Cc1cncn1C)CC2.O=C(O)C(F)(F)F`, the “Percent Effect” value is listed as -13.43%.

For `COc1c(F)cc(-c2cccc3c2OC(CN)C3)cc1F` (stereo not given), the “Percent Effect” value is 6.268%.

With `CC(C)NC(=O)c1cc2c([nH]c1=O)CC(c1cccs1)CC2=O` (stereo not given), the “Percent Effect” value stood at -15.67%.

Take `O=C(Cc1cn2ccccc2n1)N1CCCC(n2cccn2)C1` (stereo not given): the “Percent Effect” value is given as 62.83%.

In the case of `c1cnnc(N2CCCC(NCc3ccc(-n4ccnc4)cc3)C2)c1` (stereo not given), the “Percent Effect” value is reported as 2.731%.

Regarding `Cc1csc(CNc2cccc(OCCN3CCCC3)c2)n1`, the “Percent Effect” value is given as -3.385%.

As to `COc1ccc(N2CCCN(CC(=O)N3CCNC(=O)C3)CC2)cc1`, the “Percent Effect” value is -7.971%.

For the compound `CC(C)OCCS(=O)(=O)N1CCN(Cc2ccco2)CC1`, the “Percent Effect” value is -6.984%.

Take `Cc1nnc(NCC(c2ccco2)N2CCCCC2)c(C#N)c1C` (stereo not given): the “Percent Effect” value is on record as -2.88%.

Turning to `O=C(O)C1CCN(c2ccc(Sc3ccc(Br)cc3)nn2)CC1`, the “Percent Effect” value is listed as -8.294%.

With `COCC(=O)N1CCc2nc(C)nc(NC(C)C)c2CC1`, the “Percent Effect” value is recorded as 69.97%.

For `Cc1cccnc1CN1CCN(C[C@]2(O)CCCN3CCCC[C@@H]32)CC1`, the “Percent Effect” value was found to be 4.951%.

With `COc1ccc(S(=O)(=O)NC(=O)c2ccccc2F)cc1OC`, the “Percent Effect” value was -11%.

`CC(NC(=O)COc1ccc(Cl)cc1Cl)c1nncn1C(C)C` (stereo not given): the “Percent Effect” value is given as 0.4331%.

For the compound `CCc1noc(C)c1C(=O)N1CCC2(CCCN(CC(C)(C)C)C2=O)C1` (stereo not given), the “Percent Effect” value turned out to be 101.6%.

For the compound `CC(C(=O)N1CCc2ccccc21)N1CCc2cncnc2C1` (stereo not given), the “Percent Effect” value is given as 1.414%.

Consider `CC(O)CCN(C)S(=O)(=O)Cc1ccc(Cl)c(Cl)c1` (stereo not given), for which the “Percent Effect” value was 3.883%.

Take `COCCN(C)C[C@@H]1CN(C(=O)c2ccc(SC)cc2)C[C@@H]1CO`: the “Percent Effect” value stood at 113.3%.

As for `CC(C)=CCN1C[C@H]2CC[C@@H]1CN(C(=O)c1ccc3c(c1)OCO3)C2`, the “Percent Effect” value is on record as 36%.

Turning to `CCn1cnc(NC(=O)N2CCC(c3ccc(Cl)cc3)C2)n1` (stereo not given), the “Percent Effect” value is reported as -2.672%.

On to `CN(C(=O)NC1CC1)C1CCN(c2ccc(Cl)cc2)CC1`, for which the “Percent Effect” value amounted to 95.01%.

For `CCc1c(C(=O)N2CCNC(=O)C2)cnn1C(C)(C)C`, the “Percent Effect” value is recorded as 104.8%.

For `Cc1c(C(=O)NC2(C#N)CCSC2)nnn1-c1ccccc1Cl` (stereo not given), the “Percent Effect” value was 1.619%.

On to `O[C@H]1Cc2ccccc2[C@H]1Nc1ncccc1C(F)(F)F`, for which the “Percent Effect” value was -3.306%.
